Results as given in PubChem BioAssay (Tox21).
“And” between values parts separate entries of the source, which are not always exact repeats. Equal entries are not always repeated. Records with an inconclusive call do not appear. A call without a number means that no potency is given here. Some structures have more than one record in an assay (separate samples or runs), and their calls can disagree. The source made the active and inactive calls. Unless noted, calls come from the whole dose curve; as a rule, active = well fitted curve in the direction sought with a large enough effect in the repeat runs; inconclusive = weak or mixed curves; inactive = no such curve, though single readings can be large; an effect the other way counts as inactive or inconclusive.

Assays:
[1] = qHTS assay to identify small molecule agonists of the vitamin D receptor (VDR) signaling pathway - cell viability counter screen (AID 743224); note: nearly all actives have a fitted effect of over 50% in size; note: potency is the fitted concentration of half-maximal effect
How it was run: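 VDR-bla cell line, quantitative HTS format; 16 h compound incubation (37C, 5% CO2); ATP-based CellTiter-Glo luminescence measured in the reporter assay wells.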

[2] = qHTS assay to identify small molecule antagonists of the vitamin D receptor (VDR) signaling pathway - cell viability counter screen (AID 743225); note: nearly all actives have a fitted effect of over 50% in size
How it was run: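 VDR-bla HEK 293T cells, 4 h pre-incubation at 37C, then compound plus 1-alpha,25-dihydroxyvitamin D3 (3 nM final) for 16 h. After the beta-lactamase FRET read, CellTiter-Glo was added to the same wells; luminescence after 30 min at room temperature.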

[3] = qHTS assay to identify small molecule agonists of the NFkB signaling pathway (AID 1159509; active = well fitted curve in the direction sought with a large enough effect in the signal ratio in the repeat runs, not every such curve was filed as active; the % refers to the signal ratio; note: series mostly up to about 61 µM)
How it was run: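 After overnight attachment, reporter cells received test compounds, DMSO or positive controls and were incubated 5 hr at 37 C. FRET substrate was then added for 1.5 hr at room temperature before dual-emission fluorescence reading.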

[4] = qHTS assay to identify small molecule agonists of the NFkB signaling pathway - cell viability counter screen (AID 1159515; calls by dose curve; note: series mostly up to about 61 µM; nearly all actives have a fitted effect of over 55% in size)
How it was run: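 Viability in NFkB-bla ME-180 cells was measured by CellTiter-Glo luminescence, 30 min room temperature, in wells already treated 5 hr with compounds and read for reporter FRET.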

[5] = qHTS assay to identify small molecule agonists of the endoplasmic reticulum stress response signaling pathway (AID 1159516; active = well fitted activation curve with a large enough effect in the signal ratio in the repeat runs, not every such curve was filed as active; the % refers to the signal ratio)
How it was run: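 ER stress element reporter (bla) in HeLa. 1,500 cells/well, overnight attachment; 5 hr compound; 2 hr RT substrate; dual-emission fluorescence.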

[6] = qHTS assay to identify small molecule agonists of the endoplasmic reticulum stress response signaling pathway - cell viability counter screen (AID 1159517; calls by dose curve;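 note: HeLa cells carrying an ER stress response element beta-lactamase reporter; series mostly up to about 61 µM; nearly all actives have a fitted effect of over 50% in size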)
How it was run: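 Counter-screen wells were identical to the reporter wells. Cells were plated at 1,500 per well and dosed for 5 hr, then read for luminescence 30 min after CellTiter-Glo addition.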

[7] = qHTS assay to identify small molecule antagonists of the retinoid-related orphan receptor gamma (ROR-gamma) signaling pathway - cell viability counter screen (AID 1159520); note: nearly all actives have a fitted effect of over 50% in size
How it was run: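 Tet-on ROR gamma CHO cells were given compounds for 2 hr, then doxycycline hyclate at 1 uM final, and incubated 16 hr at 37 C. Viability was measured as ATP content by CellTiter-Glo luminescence.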

[8] = target: Nuclear receptor ROR-gamma (Homo sapiens) (UniProt P51449); experiment: qHTS assay to identify small molecule antagonists of the retinoid-related orphan receptor gamma (ROR-gamma) signaling pathway (AID 1159521; note: nearly all actives have a fitted effect of over 50% in size; note: potency is the fitted concentration of half-maximal effect)
How it was run: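 Tet-on RORγ CHO cells carrying a ROR response element–luciferase reporter were pretreated with compounds for 2 h, then induced with 1 uM (final) doxycycline hyclate for 16 h at 37 C. Antagonism was read as decreased ONE-Glo luminescence.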

[9] = qHTS assay to identify small molecule agonists of the AP-1 signaling pathway (AID 1159526; calls by dose curve)
[10] = qHTS assay to identify small molecule agonists of the AP-1 signaling pathway - cell viability counter screen (AID 1159525; calls by dose curve; note: nearly all actives have a fitted effect of over 55% in size)
How it was run: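 AP-1-bla ME-180 cells in Opti-MEM with 0.5% dialyzed FBS, compound exposure 5 h at 37 C in 15-point titration. Viability read in the same wells as ATP content by CellTiter-Glo luminescence, normalised to tetra-n-octylammonium bromide and DMSO controls.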

Row | SMILES | Potency [1] | outcome [2] | outcome [3] | outcome [4] | outcome [5] | outcome [6] | Potency [7] | Potency [8] | outcome [9] | Potency [10]
1 | CC1CCC2CC1C2(C)C (centres undefined) | inactive | inactive | inactive | inactive | inactive | inactive | inactive | inactive | inactive | –
2 | O=C(Oc1ccccc1)c1ccccc1 | inactive | inactive | inactive | inactive | inactive | inactive | inactive | inactive | inactive | inactive
3 | CCN(CC)c1ccc(C(=O)c2ccccc2C(=O)O)c(O)c1 | inactive | inactive | inactive | inactive | inactive | inactive | inactive | inactive | inactive | inactive
4 | CCc1cccc(C)c1N | inactive | inactive | inactive | inactive | inactive | inactive | inactive | inactive | inactive | inactive
5 | CCCCCC(N)=O | inactive | inactive | inactive | inactive | inactive | inactive | inactive | inactive | inactive | inactive
6 | CCCC(C)=O | inactive | inactive | inactive | inactive | inactive | inactive | inactive | inactive | inactive | inactive
7 | O=C=NCCCCCCN=C=O | inactive | inactive | inactive | inactive | inactive | inactive | inactive | 26.7 µM (active) and inactive | inactive | inactive
8 | Nc1ccccc1[N+](=O)[O-] | inactive | inactive | inactive | inactive | inactive | inactive | inactive | inactive | inactive | inactive
9 | CC(C)CC(=O)CC(C)C | inactive | inactive | inactive | inactive | inactive | inactive | inactive | inactive | inactive | inactive
10 | CCCCCCCC(=O)OC | inactive | inactive | inactive | inactive | inactive | inactive | inactive | inactive | inactive | inactive
11 | O=C(O)c1cc(=O)c2c(OCC(O)COc3cccc4oc(C(=O)O)cc(=O)c34)cccc2o1 | inactive | inactive | inactive | inactive | inactive | inactive | inactive | inactive | inactive | –
12 | ON=C1CCCCC1 | inactive and 38.9 µM (active) | inactive | inactive | inactive | inactive | inactive | inactive | inactive | inactive | inactive
13 | OCC(CO)(CBr)CBr | inactive | inactive | inactive | inactive | inactive | inactive | inactive | inactive | inactive | –
14 | CCCSc1ccc2nc(NC(=O)OC)[nH]c2c1 | inactive | inactive | inactive | inactive | inactive | inactive | inactive | inactive | inactive | –
15 | CCOC(=O)NNc1nncc2ccccc12 | inactive | inactive | inactive | inactive | inactive | inactive | inactive | – | inactive | inactive
16 | CC(=O)c1ccccc1 | inactive | inactive | inactive | inactive | inactive | inactive | inactive | – | inactive | inactive
17 | O=C(O)c1ccc2c(c1)C(=O)OC2=O | inactive | inactive | inactive | inactive | inactive | inactive | inactive | – | inactive | inactive
18 | O=P(OC(CCl)CCl)(OC(CCl)CCl)OC(CCl)CCl | inactive | inactive | inactive | inactive | inactive | inactive | inactive | – | – | inactive
19 | O=C(O)CCCC[C@@H]1SC[C@@H]2NC(=O)N[C@@H]21 | inactive | inactive | inactive | inactive | inactive | inactive | inactive | inactive | inactive | –
20 | O=c1[nH]c(=O)n([C@H]2C[C@H](O)[C@@H](CO)O2)cc1Br | inactive | inactive | inactive | inactive | inactive | inactive | inactive | – | inactive | –
21 | O=C1CCC(N2C(=O)c3ccccc3C2=O)C(=O)N1 (centres undefined) | inactive | inactive | inactive | inactive | inactive | inactive | inactive | – | inactive | inactive
22 | CN(C)CCC(c1ccc(Cl)cc1)c1ccccn1 (centres undefined) | inactive | inactive | inactive | inactive | inactive | inactive | inactive | – | – | –
23 | CC(=O)OCC(=O)[C@@]12N=C(C)O[C@@H]1C[C@H]1[C@@H]3CCC4=CC(=O)C=C[C@]4(C)[C@H]3[C@@H](O)C[C@@]12C | inactive | inactive | inactive | inactive | inactive | inactive | inactive | inactive | inactive | –
24 | CC(=O)CC(=O)Nc1ccccc1 | inactive | inactive | inactive | inactive | inactive | inactive | inactive | – | inactive | inactive
25 | O=C(O)CC(C(=O)O)C(CC(=O)O)C(=O)O (centres undefined) | inactive | inactive | inactive | inactive | inactive | inactive | inactive | – | inactive | –
26 | OCCOCCOCCO | inactive | inactive | inactive | inactive | inactive | inactive | – | inactive | inactive | inactive
